The results in this text go back to PubChem BioAssay (NCATS).

“And” between values parts separate entries of the source, which are not always exact repeats. Equal values may be shown once. Unmarked numbers belong to inactive results. Inconclusive results are not listed. The source made the active and inactive calls. Unless noted, calls follow the shape of the dose curve; as a rule, active = well fitted curve in the direction sought with a large enough effect; inconclusive = small, poorly fitted or top-dose-only effect, or another doubt; inactive = no such curve, though single readings can be large; an effect the other way counts as inactive or inconclusive.

Experiment [1] has as its target DNA dC->dU-editing enzyme APOBEC-3G (Homo sapiens) (UniProt Q9HC16). The experiment in a line: qHTS for inhibitors of Vif-A3G interactions: Validation (AID 588379). Also: 0% is about no effect. The gist of the method: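 HeLa cells stably expressing Vif and A3G-eYFP, 700 cells/well, incubated overnight at 37 deg C, then exposed to compound overnight at 37 deg C. Inhibition of Vif-mediated degradation read as increased yellow fluorescence (Ex 488/Em 500-530) by laser-scanning cytometry.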
A general note: In qHTS, concentration-response curves come from the screen itself.

Experiment [2] can be described thus: qHTS assay for small molecule activators of the nuclear factor-kappa B (NF-kB) signaling pathway (AID 651749; active = well fitted activation curve with a large enough effect in the signal ratio; the % refers to the signal ratio; also: series mostly up to about 77 µM; % of control where 0% means no effect). The note with it: NF-kB-bla ME-180 cells, beta-lactamase FRET ratio, 16 h; hits give high values. The gist of the method:
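Stably transfected ME-180 line; NF-kB response element upstream of beta-lactamase. Treatment: compound or DMSO, 16 hr. Detection: fluorescent FRET substrate.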

The target in experiment [3] is Cytochrome P450 2C9 (Homo sapiens) (UniProt P11712). The experiment in a line: qHTS Assay for Inhibitors and Substrates of Cytochrome P450 2C9 (AID 883). Also: nearly all actives have a fitted effect of over 60% in size. Also: potency is read from the fitted curve at half-maximal effect. As to activity change, negative = inhibition: % is scaled to controls: 0 for no effect and ±100 for the full control effect. The essentials:
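Turnover of Luciferin-H (100uM, KM) by 10nM human CYP2C9 was measured over 60 min at 37C with NADPH regeneration; inhibitors and some substrates reduce luminescence. Data normalized to sulphaphenazole 57uM.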

Experiment [4] deals with Cytochrome P450 2D6 (Homo sapiens) (UniProt P10635). The experiment in a line: qHTS Assay for Inhibitors and Substrates of Cytochrome P450 2D6 (AID 891). Also: potency is read from the fitted curve at half-maximal effect; nearly all actives have a fitted effect of over 60% in size. The gist of the method: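 Human CYP2D6 (5 nM) with 30 uM Luciferin-ME EGE (at Km) in 100 mM KPO4, compound preincubated 10 min, then NADPH regeneration system for 60 min at room temperature. Luciferin read by luminescence; normalized to 1.43 uM quinidine.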

Experiment [5] in a line: qHTS Assay for Identification of Small Molecule Agonists for Hypoxia Response Element Signaling Pathway (AID 914; active = well fitted activation curve with a large enough effect in the signal ratio, with a control signal flat, not every such curve was filed as active; the % refers to the signal ratio; also: % of control where 0% means no effect). The note with it: ME-180 (cervical carcinoma) HRE-bla reporter, beta-lactamase ratio, CoCl2, 17 h; activation: hits give high values. The essentials: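 Reporter activity (beta-lactamase, CCF4 460nm/530nm ratio) in HRE-bla ME-180 cells is recorded after 17 h compound exposure with EC50 CoCl2 at 37 degrees Celsius. AC50 values come from titration data.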

Sequence of Cytochrome P450 2C9 (Homo sapiens) (P11712 whole entry, looked up): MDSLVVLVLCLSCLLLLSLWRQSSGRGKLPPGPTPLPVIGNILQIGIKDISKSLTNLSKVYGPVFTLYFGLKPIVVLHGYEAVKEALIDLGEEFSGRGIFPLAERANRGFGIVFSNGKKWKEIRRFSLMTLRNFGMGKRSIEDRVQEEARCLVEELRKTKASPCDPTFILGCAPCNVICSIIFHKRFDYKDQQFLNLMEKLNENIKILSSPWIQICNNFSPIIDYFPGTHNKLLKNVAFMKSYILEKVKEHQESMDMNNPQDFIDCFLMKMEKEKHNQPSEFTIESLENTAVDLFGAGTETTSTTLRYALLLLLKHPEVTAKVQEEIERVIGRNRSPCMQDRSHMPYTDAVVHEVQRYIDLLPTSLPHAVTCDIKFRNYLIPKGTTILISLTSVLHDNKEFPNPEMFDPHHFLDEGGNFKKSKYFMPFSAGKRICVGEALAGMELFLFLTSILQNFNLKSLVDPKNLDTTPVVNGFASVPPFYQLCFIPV
Sequence of Cytochrome P450 2D6 (Homo sapiens) (P10635 whole entry, looked up): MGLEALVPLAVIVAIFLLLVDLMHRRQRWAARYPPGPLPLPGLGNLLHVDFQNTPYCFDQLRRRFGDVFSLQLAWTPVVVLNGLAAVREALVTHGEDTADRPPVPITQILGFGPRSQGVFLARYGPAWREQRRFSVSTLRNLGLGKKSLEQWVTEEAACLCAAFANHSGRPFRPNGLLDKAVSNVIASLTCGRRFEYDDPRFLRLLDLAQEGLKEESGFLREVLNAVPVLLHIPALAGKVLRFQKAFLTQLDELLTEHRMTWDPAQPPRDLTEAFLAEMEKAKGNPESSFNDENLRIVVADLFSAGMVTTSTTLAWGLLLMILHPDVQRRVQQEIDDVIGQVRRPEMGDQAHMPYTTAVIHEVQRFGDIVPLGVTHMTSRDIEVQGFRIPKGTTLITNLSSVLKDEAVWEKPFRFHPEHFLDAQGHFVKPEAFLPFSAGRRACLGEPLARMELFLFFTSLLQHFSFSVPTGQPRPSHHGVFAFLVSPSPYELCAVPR
Sequence of DNA dC->dU-editing enzyme APOBEC-3G (Homo sapiens) (Q9HC16 whole entry, looked up): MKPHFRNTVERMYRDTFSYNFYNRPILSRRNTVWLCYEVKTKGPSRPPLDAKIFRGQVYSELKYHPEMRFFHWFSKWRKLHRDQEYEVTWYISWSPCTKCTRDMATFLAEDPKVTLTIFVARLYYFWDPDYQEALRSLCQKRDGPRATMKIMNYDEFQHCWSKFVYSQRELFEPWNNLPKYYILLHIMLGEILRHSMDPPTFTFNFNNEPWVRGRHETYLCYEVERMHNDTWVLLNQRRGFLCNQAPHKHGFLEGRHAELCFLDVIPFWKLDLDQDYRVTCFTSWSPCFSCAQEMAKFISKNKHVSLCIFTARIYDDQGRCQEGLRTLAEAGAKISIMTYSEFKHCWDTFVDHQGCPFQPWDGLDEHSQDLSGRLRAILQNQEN

Take `CC(C)=CCCC(C)CCO` (stereo unspecified): the compound was called inactive in experiment [1].

With `COc1c2ccoc2cc2oc(=O)ccc12`, the call in experiment [1] was inactive.

Turning to `COC(=O)c1ccc(C=O)cc1`, the activation in experiment [2] was -1.54%.

For `S=C1NC=NC2N=CNC12` (stereo unspecified), in experiment [2], the activation is 1.89%.

`COc1ccc2[nH]cc(CCNc3ncnc4ccc(-c5cccc(C#N)c5)cc34)c2c1`: the Potency in experiment [3] was 63.1 nM (active).

On to `CCC(O)OC(O)CC` (stereo unspecified), for which the activation in experiment [2] is 0.14% [middle of 4 runs].

With `CN(C)C=O`, in experiment [2], the activation was 0.506% and -0.104% and -1.7%.

With `COc1ccc2[nH]cc(CCNc3ncncc3-c3ccccc3C)c2c1`, in experiment [4], the Potency is 1260 nM (active).

For `CN(C)c1ccc(-c2cncnc2NCCc2cnc[nH]2)cc1`, the Potency in experiment [4] is 5010 nM (active).

In the case of `COc1ccccc1CNc1nc(-c2ccc(C(=O)N(C)C)cc2)nc2ccccc12`, in experiment [5], the activation is 25.3%.

`COc1cccc(-c2nc(N(C)C)c3ccccc3n2)c1`: in experiment [3], the activity change, negative = inhibition was 45.3% [at 2.29 µM].
